Assay results taken from PubChem BioAssay AID1159580 (chemical genetic matrix, 2015).
“And” between values parts separate entries of the source, which are not always exact repeats. Equal entries are not always repeated. Hit rate of the full screen: of about 5,500 compounds, about 2,000 (36%) were called active. Not shown: some 18% with an inconclusive outcome. No stated cut-off is given here; in the data, active means normalized growth mostly below about 0.91 (no sharp cut-off); inconclusive means no clear call, values can overlap the other calls; inactive means mostly above about 0.92. The list shows a part of the results.

Assay: chemical genetic growth profiling, strain panel (AID 1159580);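 further: tested at 20 µM; growth read once vehicle control cultures reached saturation at 30 °C; 1 = growth at the plate median or of vehicle wells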
Settings: S. cerevisiae deletion strains, growth OD

Measured: normalized growth

CCOC(=O)[C@H](CCc1ccccc1)N[C@@H](C)C(=O)N1CCC[C@H]1C(=O)O
inactive: locus YAL021C, strain ccr4, stronger effect = lower value 0.98 | locus YAL026C, strain drs2, stronger effect = lower value 1 | locus YAL030W, strain snc1, stronger effect = lower value 0.992 | locus YBL061C, strain skt5, stronger effect = lower value 0.987 | locus YBR009C, strain hhf1, stronger effect = lower value 1.01 | locus YBR021W, strain FUR4, stronger effect = lower value 1.01 | locus YBR023C, strain chs3, stronger effect = lower value 0.988 | locus YBR171W, strain sec66, stronger effect = lower value 0.979 | locus YBR229C, strain ROT2, stronger effect = lower value 1 | locus YBR231C, strain swc5, stronger effect = lower value 1 | locus YBR279W, strain paf1, stronger effect = lower value 0.973 | locus YCL011C, strain gbp2, stronger effect = lower value 0.976 | locus YCL016C, strain dcc1, stronger effect = lower value 0.969 | locus YCL029C, strain bik1, stronger effect = lower value 1.02 | locus YCL061C, strain MRC1, stronger effect = lower value 1.01 | locus YCL069W, strain vba3, stronger effect = lower value 0.988 | locus YCR088W, strain abp1, stronger effect = lower value 0.995 | locus YDL005C, strain med2, stronger effect = lower value 0.995 | locus YDL035C, strain GPR1, stronger effect = lower value 1.03 | locus YDL040C, strain nat1, stronger effect = lower value 0.992 | locus YDL074C, strain BRE1, stronger effect = lower value 1.02 | locus YDL101C, strain DUN1, stronger effect = lower value 1.01 | locus YDL134C, strain PPH21, stronger effect = lower value 1.01 | locus YDL185W, strain tfp1, stronger effect = lower value 1.01 | locus YDL192W, strain arf1, stronger effect = lower value 1.01 | locus YDR001C, strain nth1, stronger effect = lower value 0.996 | locus YDR069C, strain doa4, stronger effect = lower value 0.984 | locus YDR101C, strain arx1, stronger effect = lower value 0.994 | locus YDR137W, strain rgp1, stronger effect = lower value 0.988 | locus YDR159W, strain sac3, stronger effect = lower value 0.937 | locus YDR162C, strain NBP2, stronger effect = lower value 1.01 | locus YDR195W, strain ref2 0.981 | locus YDR297W, strain sur2, stronger effect = lower value 1 | locus YDR318W, strain mcm21, stronger effect = lower value 1.02 | locus YDR334W, strain swr1, stronger effect = lower value 0.998 | locus YDR335W, strain msn5, stronger effect = lower value 0.991 | locus YDR388W, stronger effect = lower value 1.02 | locus YDR392W, strain spt3, stronger effect = lower value 0.923 | locus YDR502C, strain sam2, stronger effect = lower value 1.01 | locus YEL003W, strain gim4, stronger effect = lower value 1 | locus YEL037C, strain rad23, stronger effect = lower value 0.988 | locus YEL061C, strain CIN8 (second series), stronger effect = lower value 0.999 | locus YEL061C, strain CIN8, stronger effect = lower value 0.999 | locus YER015W, strain faa2, stronger effect = lower value 1 | locus YER016W, strain bim1, stronger effect = lower value 0.98 | locus YER110C, stronger effect = lower value 1.02 | locus YER111C, strain swi4, stronger effect = lower value 0.985 | locus YER155C, strain BEM2 (second series), stronger effect = lower value 1.02 | locus YER155C, strain BEM2, stronger effect = lower value 0.996 | locus YER167W, strain BCK2, stronger effect = lower value 0.997 | locus YFR010W, strain ubp6, stronger effect = lower value 1.01 | locus YGL078C, strain dbp3, stronger effect = lower value 1.01 | locus YGL086W, strain mad1, stronger effect = lower value 0.998 | locus YGL167C, strain pmr1, stronger effect = lower value 0.99 | locus YGL173C, strain kem1, stronger effect = lower value 0.995 | locus YGL227W, strain vid30, stronger effect = lower value 0.996 | locus YGL240W, strain doc1, stronger effect = lower value 0.985 | locus YGL248W, strain PDE1, stronger effect = lower value 1 | locus YGL253W, strain hxk2, stronger effect = lower value 0.987 | locus YGR078C, strain PAC10, stronger effect = lower value 1.02 | locus YGR135W, strain pre9, stronger effect = lower value 1.02 | locus YGR252W, strain gcn5, stronger effect = lower value 1.05 | locus YHR013C, strain ard1, stronger effect = lower value 0.967 | locus YHR027C, strain rpn1, stronger effect = lower value 1.01 | locus YHR030C, strain SLT2, stronger effect = lower value 0.998 and 1.03 | locus YHR079C, strain IRE1 (second series), stronger effect = lower value 1.01 | locus YHR079C, strain IRE1, stronger effect = lower value 1.05 | locus YHR094C, strain hxt1, stronger effect = lower value 1.01 | locus YHR129C, strain ARP1, stronger effect = lower value 0.998 | locus YHR142W, strain chs7, stronger effect = lower value 0.98 | locus YHR200W, strain rpn10, stronger effect = lower value 1.01 | locus YIL066C, strain RNR3, stronger effect = lower value 1.01 | locus YIL073C, strain SPO22, stronger effect = lower value 1.07 | locus YIL125W, strain kgd1, stronger effect = lower value 1.01 | locus YIR030C, strain dcg1, stronger effect = lower value 1.01 | locus YJL092W, strain hpr5, stronger effect = lower value 1 | locus YJL095W, strain BCK1 (second series), stronger effect = lower value 1 | locus YJL095W, strain BCK1, stronger effect = lower value 1.02 and 1.03 | locus YJL115W, strain asf1, stronger effect = lower value 0.989 | locus YJL129C, strain trk1, stronger effect = lower value 0.954 | locus YJL134W, strain LCB3, stronger effect = lower value 1 | locus YJL154C, strain vps35, stronger effect = lower value 0.99 | locus YJL164C, strain tpk1, stronger effect = lower value 0.98 | locus YJL166W, strain qcr8, stronger effect = lower value 1 | locus YJL168C, strain set2, stronger effect = lower value 1.01 | locus YJL187C, strain SWE1 (second series), stronger effect = lower value 1.01 | locus YJR043C, strain POL32, stronger effect = lower value 1.03 | locus YJR066W, strain TOR1, stronger effect = lower value 0.985
